Laboratory results: PubChem BioAssay AID1159580 (chemical genetic matrix, 2015)
Values joined by “and” are separate entries in the source; they are usually repeats but may differ in a detail not shown here. Equal entries are not always repeated. Among all 5,500 compounds or so, about 2,000 (36%) were called active. Inconclusive results (about 18%) are left out. Rule as the data show it: active = normalized growth mostly below about 0.91 (no sharp cut-off); inconclusive = no clear call, values can overlap the other calls; inactive = mostly above about 0.92. Some of the results follow.

Assay: chemical genetic growth profiling, strain panel (AID 1159580);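 also: tested at 20 µM; growth read once vehicle control cultures reached saturation at 30 °C; 1 = growth at the plate median or of vehicle wells; lower values mean less growth of the strain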
Settings: S. cerevisiae deletion strains, growth OD

Measured: normalized growth

COc1ccc(-c2cc(=O)c3c(O)cc(O[C@@H]4O[C@H](CO[C@H]5O[C@H](C)[C@@H](O)[C@H](O)[C@@H]5O)[C@@H](O)[C@H](O)[C@H]4O)cc3o2)cc1O
inactive: locus YAL021C, strain ccr4, active compounds read low 1.01 | locus YAL026C, strain drs2, active compounds read low 1.05 | locus YAL030W, strain snc1, active compounds read low 1.02 | locus YBL061C, strain skt5, active compounds read low 1.02 | locus YBR009C, strain hhf1, active compounds read low 1.01 | locus YBR021W, strain FUR4, active compounds read low 1.03 | locus YBR023C, strain chs3, active compounds read low 1.01 | locus YBR171W, strain sec66, active compounds read low 1.02 | locus YBR229C, strain ROT2, active compounds read low 0.994 | locus YBR231C, strain swc5, active compounds read low 1.02 | locus YBR279W, strain paf1, active compounds read low 1.01 | locus YCL011C, strain gbp2, active compounds read low 1.01 | locus YCL016C, strain dcc1, active compounds read low 1.02 | locus YCL029C, strain bik1, active compounds read low 0.986 | locus YCL061C, strain MRC1, active compounds read low 1.01 | locus YCL069W, strain vba3, active compounds read low 1.03 | locus YCR088W, strain abp1, active compounds read low 1.01 | locus YDL005C, strain med2, active compounds read low 1.02 | locus YDL035C, strain GPR1, active compounds read low 0.983 | locus YDL040C, strain nat1, active compounds read low 1 | locus YDL074C, strain BRE1, active compounds read low 1.02 | locus YDL101C, strain DUN1, active compounds read low 0.995 | locus YDL185W, strain tfp1, active compounds read low 0.969 | locus YDL192W, strain arf1, active compounds read low 0.985 | locus YDR001C, strain nth1, active compounds read low 1.01 | locus YDR069C, strain doa4, active compounds read low 1.02 | locus YDR101C, strain arx1, active compounds read low 1 | locus YDR137W, strain rgp1, active compounds read low 1.03 | locus YDR150W, strain NUM1, active compounds read low 0.99 | locus YDR159W, strain sac3, active compounds read low 1.02 | locus YDR162C, strain NBP2, active compounds read low 0.972 | locus YDR195W, strain ref2 1.04 | locus YDR297W, strain sur2, active compounds read low 1.01 | locus YDR318W, strain mcm21, active compounds read low 1 | locus YDR334W, strain swr1, active compounds read low 1.02 | locus YDR335W, strain msn5, active compounds read low 1.01 | locus YDR388W, active compounds read low 0.991 | locus YDR392W, strain spt3, active compounds read low 0.987 | locus YDR502C, strain sam2, active compounds read low 0.993 | locus YEL003W, strain gim4, active compounds read low 1.02 | locus YEL037C, strain rad23, active compounds read low 1.01 | locus YEL061C, strain CIN8 (second series), active compounds read low 1.03 | locus YEL061C, strain CIN8, active compounds read low 0.997 | locus YER015W, strain faa2, active compounds read low 1.01 | locus YER016W, strain bim1, active compounds read low 1.02 | locus YER110C, active compounds read low 0.979 | locus YER111C, strain swi4, active compounds read low 1 | locus YER155C, strain BEM2 (second series), active compounds read low 1 | locus YER155C, strain BEM2, active compounds read low 0.995 | locus YER167W, strain BCK2, active compounds read low 0.981 | locus YFR010W, strain ubp6, active compounds read low 1.02 | locus YGL078C, strain dbp3, active compounds read low 1 | locus YGL086W, strain mad1, active compounds read low 1.01 | locus YGL167C, strain pmr1, active compounds read low 1.01 | locus YGL173C, strain kem1, active compounds read low 1.04 | locus YGL227W, strain vid30, active compounds read low 1.01 | locus YGL240W, strain doc1, active compounds read low 1.04 | locus YGL248W, strain PDE1, active compounds read low 0.999 | locus YGL253W, strain hxk2, active compounds read low 1 | locus YGR078C, strain PAC10, active compounds read low 1.01 | locus YGR135W, strain pre9, active compounds read low 0.956 | locus YGR252W, strain gcn5, active compounds read low 1.04 | locus YHR013C, strain ard1, active compounds read low 1.02 | locus YHR027C, strain rpn1, active compounds read low 1.02 | locus YHR030C, strain SLT2, active compounds read low 0.985 and 1 | locus YHR079C, strain IRE1 (second series), active compounds read low 0.991 | locus YHR079C, strain IRE1, active compounds read low 0.996 | locus YHR094C, strain hxt1, active compounds read low 0.977 | locus YHR129C, strain ARP1, active compounds read low 0.988 | locus YHR142W, strain chs7, active compounds read low 0.978 | locus YHR200W, strain rpn10, active compounds read low 0.989 | locus YIL066C, strain RNR3, active compounds read low 0.994 | locus YIL073C, strain SPO22, active compounds read low 0.963 | locus YIL125W, strain kgd1, active compounds read low 1.01 | locus YIR030C, strain dcg1, active compounds read low 0.985 | locus YJL092W, strain hpr5, active compounds read low 1.02 | locus YJL095W, strain BCK1 (second series), active compounds read low 1.01 | locus YJL095W, strain BCK1, active compounds read low 1.01 and 0.997 | locus YJL115W, strain asf1, active compounds read low 1.03 | locus YJL129C, strain trk1, active compounds read low 1.03 | locus YJL134W, strain LCB3, active compounds read low 0.988 | locus YJL154C, strain vps35, active compounds read low 1.02 | locus YJL164C, strain tpk1, active compounds read low 1.02 | locus YJL166W, strain qcr8, active compounds read low 1.02 | locus YJL168C, strain set2, active compounds read low 1 | locus YJL187C, strain SWE1 (second series), active compounds read low 1 | locus YJL187C, strain SWE1, active compounds read low 1.01 | locus YJR043C, strain POL32, active compounds read low 1.02 | locus YJR066W, strain TOR1, active compounds read low 0.981
